Assay results taken from PubChem BioAssay (NCATS).
Records with an inconclusive call do not appear. Calls of active or inactive are those of the source. Unless noted, the call rests on the fitted dose curve; in most records, active means well fitted curve in the direction sought with a large enough effect; inconclusive means small, poorly fitted or top-dose-only effect, or another doubt; inactive means no such curve, though single readings can be large; an effect the other way counts as inactive or inconclusive.

What was measured:
[1] = AP1 Signaling Pathway (AID 357; active means well fitted curve in either direction with a large enough effect, not every such curve was filed as active;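 further: ME-180 reporter cells stimulated with EGF at its EC50 level; on the % scale 0 is the no-effect control and ±100 the full control effect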); settings: ME-180 AP-1-bla reporter, EGF-induced, beta-lactamase ratio, 5 h; at 7.69 µM (top of the series) unless noted
Procedure, shortened: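 AP-1-bla ME-180 cells, Opti-MEM + 0.5% dialyzed FBS, plated overnight 37 °C. Cpd titration + EC50 EGF, 5 h 37 °C. CCF4 2.5 h RT; ex 405, em 460/530 ratio → %activity, AC50.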

[2] = molecular target: Cytochrome P450 1A2 (Homo sapiens) (UniProt P05177); experiment: p450-cyp1a2 (AID 410; calls by dose curve;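 further: -100% = full effect of reference inhibitor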)
Chain of Cytochrome P450 1A2 (Homo sapiens) (P05177 whole entry, looked up): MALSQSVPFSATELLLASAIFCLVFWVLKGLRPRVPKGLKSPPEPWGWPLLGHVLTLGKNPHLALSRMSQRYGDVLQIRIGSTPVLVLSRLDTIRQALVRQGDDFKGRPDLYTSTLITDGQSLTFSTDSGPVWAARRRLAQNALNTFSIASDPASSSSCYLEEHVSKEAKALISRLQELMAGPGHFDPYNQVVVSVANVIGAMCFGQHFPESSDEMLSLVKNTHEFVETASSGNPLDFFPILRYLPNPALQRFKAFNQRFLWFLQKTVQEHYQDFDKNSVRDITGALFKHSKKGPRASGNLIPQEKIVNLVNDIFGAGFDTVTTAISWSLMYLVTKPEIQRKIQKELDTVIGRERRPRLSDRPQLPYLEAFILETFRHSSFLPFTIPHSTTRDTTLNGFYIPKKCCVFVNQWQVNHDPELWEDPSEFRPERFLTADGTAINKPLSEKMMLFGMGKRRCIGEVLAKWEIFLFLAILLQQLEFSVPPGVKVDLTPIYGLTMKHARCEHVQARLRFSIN
Procedure, shortened: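 Human CYP1A2 (20nM) demethylated Luciferin-ME at its Km (100uM) in 100mM KPO4. After 10 min compound preincubation, NADPH regeneration ran the reaction 60 min at room temperature. Luciferin was read by luminescence, normalized to 57 uM furafylline.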

[3] = NFAT Signaling Pathway (AID 444; active means well fitted curve in either direction with a large enough effect, not every such curve was filed as active;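 further: carbachol stimulus at about its EC50 of 1 µM final; on the % scale 0 is the no-effect control and ±100 the full control effect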); settings: Jurkat NFAT-bla M1, carbachol, beta-lactamase ratio, 5 h; at 7.69 µM (top of the series) unless noted
Procedure, shortened: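 Jurkat cells carrying an NFAT-driven β-lactamase reporter and co-transfected muscarinic M1 receptor were treated with compound plus carbachol (1 uM final, an EC50 level) for 5 h at 37 °C. CCF4 loading followed for 1 h at RT; 460/530 nm ratio gave %activity.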

[4] = Stat Signaling Pathway (AID 446; active means well fitted curve in either direction with a large enough effect, not every such curve was filed as active;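 further: ME-180 cervical cancer cells given 40 pM IL-6 alongside compound; SIE-controlled beta-lactamase reporter measured as 460/530 nm FRET emission ratio; on the % scale 0 is the no-effect control and ±100 the full control effect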); settings: ME-180 (cervical carcinoma) SIE beta-lactamase reporter, IL-6 stimulated, 5 h; at 7.69 µM (top of the series) unless noted
Procedure, shortened: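 IL-6/STAT signaling read in ME-180 cells via an SIE beta-lactamase reporter. Stimulus was 40 pM IL-6 (its AC50) for 5 hrs, so both activation and inhibition register.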

[5] = molecular target: Mitogen-activated protein kinase 10 (Mus musculus) (UniProt Q61831); experiment: JNK3 AlphaScreen Assay (AID 530; active means well fitted curve in either direction with a large enough effect, not every such curve was filed as active;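 further: kinase came from lysate of stimulated human HepG2 cells; signal reports phosphorylation of biotinylated GST-cJun 1-79 at Ser73 with 10 µM ATP; on the % scale 0 is the no-effect control and ±100 the full control effect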)
Procedure, shortened: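 JNK3 came from HepG2 lysates pre-activated with IL-1beta and TNF-alpha and phosphorylated biotinylated GST-cJun (1-79) at 10 uM ATP, pH 7.6, room temperature. Compounds were titrated. AlphaScreen signal used anti-phospho-cJun (Ser73) antibody.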

[6] = molecular target: 3',5'-cyclic-AMP phosphodiesterase 4B (Homo sapiens) (UniProt Q07343); experiment: qHTS Assay for Inhibitors of PDE-IV (AID 607; active means well fitted activation curve with a large enough effect in the main read-out, with a control signal flat, not every such curve was filed as active; further: % of control where 0% means no effect)
Chain of 3',5'-cyclic-AMP phosphodiesterase 4B (Homo sapiens) (Q07343 whole entry, looked up): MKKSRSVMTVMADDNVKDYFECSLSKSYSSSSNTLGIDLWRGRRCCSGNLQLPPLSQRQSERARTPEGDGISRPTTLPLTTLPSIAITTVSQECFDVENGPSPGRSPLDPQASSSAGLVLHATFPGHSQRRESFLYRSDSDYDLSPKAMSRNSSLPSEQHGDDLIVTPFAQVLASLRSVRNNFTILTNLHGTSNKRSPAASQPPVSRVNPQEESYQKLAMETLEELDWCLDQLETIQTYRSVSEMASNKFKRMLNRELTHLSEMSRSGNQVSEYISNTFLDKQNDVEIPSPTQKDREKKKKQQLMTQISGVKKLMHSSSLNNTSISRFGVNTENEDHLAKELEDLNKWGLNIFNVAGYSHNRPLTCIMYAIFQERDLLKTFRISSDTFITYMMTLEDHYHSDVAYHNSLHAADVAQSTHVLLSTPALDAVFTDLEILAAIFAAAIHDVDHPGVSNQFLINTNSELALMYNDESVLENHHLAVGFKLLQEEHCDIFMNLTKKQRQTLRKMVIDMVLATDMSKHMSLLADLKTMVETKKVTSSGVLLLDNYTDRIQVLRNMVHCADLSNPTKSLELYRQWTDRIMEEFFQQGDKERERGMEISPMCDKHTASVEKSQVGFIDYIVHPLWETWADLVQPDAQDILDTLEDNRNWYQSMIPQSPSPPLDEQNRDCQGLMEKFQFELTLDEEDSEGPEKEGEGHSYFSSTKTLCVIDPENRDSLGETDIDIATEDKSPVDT
Procedure, shortened: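 Live HEK293 cells with a modified cyclic nucleotide-gated (CNG) channel report intracellular cAMP via membrane-potential dye fluorescence (ex 535/em 590 nm). Endogenous PDE-IV was targeted. Compounds were tested at up to 22.9 uM final; RO 20-1724 100 uM served as control.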

[7] = molecular target: ATP-dependent 6-phosphofructokinase (Trypanosoma brucei brucei) (UniProt O15648); experiment: qHTS Assay to Find Inhibitors of T. brucei phosphofructokinase: hit validation (AID 492961)
Chain of ATP-dependent 6-phosphofructokinase (Trypanosoma brucei brucei) (O15648 whole entry, looked up): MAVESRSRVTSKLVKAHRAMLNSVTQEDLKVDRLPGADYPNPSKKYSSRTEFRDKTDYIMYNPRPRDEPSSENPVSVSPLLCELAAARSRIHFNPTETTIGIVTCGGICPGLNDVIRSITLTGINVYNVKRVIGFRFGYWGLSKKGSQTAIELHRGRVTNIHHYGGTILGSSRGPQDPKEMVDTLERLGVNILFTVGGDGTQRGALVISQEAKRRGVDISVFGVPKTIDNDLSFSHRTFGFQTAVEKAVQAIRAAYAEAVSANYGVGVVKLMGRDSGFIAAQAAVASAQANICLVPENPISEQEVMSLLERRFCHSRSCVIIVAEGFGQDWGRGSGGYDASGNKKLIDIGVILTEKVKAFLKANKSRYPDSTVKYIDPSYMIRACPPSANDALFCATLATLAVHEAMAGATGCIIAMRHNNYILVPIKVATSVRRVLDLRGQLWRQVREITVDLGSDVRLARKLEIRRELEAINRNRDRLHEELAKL
Procedure, shortened: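 Reaction: 0.1 M triethanolamine pH 8.0, 5 mM MgCl2, F6P 0.5 mM, ATP 0.1 mM, PFK 1.25 nM, 45 min RT. Read-out: ADP-Glo luminescence. Analysis: concentration-response fits, classed by r2 and efficacy.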

[8] = molecular target: Luciferin 4-monooxygenase (Photinus pyralis) (UniProt P08659); experiment: Biochemical firefly luciferase enzyme assay for NPC (AID 624030);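 further: purified P. pyralis luciferase at 10 nM with luciferin and ATP substrate; 0% = DMSO and -100% = full luciferase inhibition by PTC124 control; nearly all actives have a fitted effect of over 70% in size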
Chain of Luciferin 4-monooxygenase (Photinus pyralis) (P08659 whole entry, looked up): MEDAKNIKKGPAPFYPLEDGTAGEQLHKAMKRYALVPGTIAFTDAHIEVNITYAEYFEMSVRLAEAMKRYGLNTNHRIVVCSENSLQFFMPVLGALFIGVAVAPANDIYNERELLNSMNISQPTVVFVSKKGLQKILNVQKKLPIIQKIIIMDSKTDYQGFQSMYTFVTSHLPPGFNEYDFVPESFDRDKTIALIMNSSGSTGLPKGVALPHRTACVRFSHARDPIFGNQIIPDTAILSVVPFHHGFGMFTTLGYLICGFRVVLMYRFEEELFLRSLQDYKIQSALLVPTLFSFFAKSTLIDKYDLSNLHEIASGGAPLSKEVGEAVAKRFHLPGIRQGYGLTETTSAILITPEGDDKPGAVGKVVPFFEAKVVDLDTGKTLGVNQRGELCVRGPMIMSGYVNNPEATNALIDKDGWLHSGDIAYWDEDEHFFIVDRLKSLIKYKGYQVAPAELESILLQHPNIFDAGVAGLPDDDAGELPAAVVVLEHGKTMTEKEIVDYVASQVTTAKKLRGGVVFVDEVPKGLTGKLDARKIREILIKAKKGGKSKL
Procedure, shortened: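 Counter-screen for direct inhibition of the luciferase enzyme by approved-drug library compounds, run at 10 nM enzyme in 50 mM Tris acetate (final). Luminescence was read within 5 min of enzyme-buffer addition and normalized to PTC124 versus DMSO (0%).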

[9] = S16 Schwann cell PMP22 intronic element firefly luciferase assay (AID 624032);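 further: plate controls were DMSO for no effect and PTC124 positive control mean for full effect; nearly all actives have a fitted effect of over 30% in size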
Procedure, shortened: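 Rat S16 Schwann cells stably carrying a PMP22 intronic element-driven Fluc reporter were seeded overnight, then exposed to compounds for 24 h at 37 °C. Luminescence was normalized to PTC124 (positive control) and DMSO (0% activity).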

[10] = S16 Schwann cell PMP22 intronic element beta-lactamase assay (AID 624044; calls by dose curve;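 further: 0% = DMSO and -100% = potassium clavulanate positive control; nearly all actives have a fitted effect of over 15% in size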)
Procedure, shortened: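 Rat S16 Schwann cells with beta-Lac driven by a PMP22 intronic element, compound-treated 24 h at 37 °C. LiveBLAzer FRET B/G read: 460 nm normalized to potassium clavulanate vs DMSO; 535 nm FRET as viability; concentration-effect curves classified.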

[11] = qHTS profiling for inhibitors of Plasmodium falciparum proliferation (AID 504749);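 further: 0% = DMSO vehicle and full inhibition = artemisinin control; nearly all actives have a fitted effect of over 60% in size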; settings: P. falciparum in erythrocytes, SYBR Green DNA, 72 h, at 28.7 µM (top of the series)
Procedure, shortened: (§1)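 P. falciparum-infected erythrocytes (0.3% parasitemia, 2.5% hematocrit final) were exposed to compounds for 72 h at 37 C in 5% CO2, then lysed with SYBR Green buffer overnight at room temperature; parasite DNA fluorescence was normalized to artemisinin and DMSO controls.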

3D7 = experiment: as above; settings: P. falciparum in erythrocytes, SYBR Green DNA, 72 h; series mostly up to 28.7 µM
Procedure, shortened: as §1

7G8 = experiment: as above; settings: P. falciparum in erythrocytes, SYBR Green DNA, 72 h; series mostly up to 28.7 µM
Procedure, shortened: as §1

AA1029 = experiment: as above; settings: P. falciparum in erythrocytes, SYBR Green DNA, 72 h; series mostly up to 28.7 µM
Procedure, shortened: as §1

AS120 = experiment: as above; settings: P. falciparum in erythrocytes, SYBR Green DNA, 72 h; series mostly up to 28.7 µM
Procedure, shortened: as §1

ATS189 = experiment: as above; settings: P. falciparum in erythrocytes, SYBR Green DNA, 72 h; series mostly up to 28.7 µM
Procedure, shortened: as §1

ATS95 = experiment: as above; settings: P. falciparum in erythrocytes, SYBR Green DNA, 72 h; series mostly up to 28.7 µM
Procedure, shortened: as §1

C2A = experiment: as above; settings: P. falciparum in erythrocytes, SYBR Green DNA, 72 h; series mostly up to 28.7 µM
Procedure, shortened: as §1

CP185 = experiment: as above; settings: P. falciparum in erythrocytes, SYBR Green DNA, 72 h; series mostly up to 28.7 µM
Procedure, shortened: as §1

CP191 = experiment: as above; settings: P. falciparum in erythrocytes, SYBR Green DNA, 72 h; series mostly up to 28.7 µM
Procedure, shortened: as §1

CP192 = experiment: as above; settings: P. falciparum in erythrocytes, SYBR Green DNA, 72 h; series mostly up to 28.7 µM
Procedure, shortened: as §1

CP194 = experiment: as above; settings: P. falciparum in erythrocytes, SYBR Green DNA, 72 h; series mostly up to 28.7 µM
Procedure, shortened: as §1

CP201 = experiment: as above; settings: P. falciparum in erythrocytes, SYBR Green DNA, 72 h; series mostly up to 28.7 µM
Procedure, shortened: as §1

CP203 = experiment: as above; settings: P. falciparum in erythrocytes, SYBR Green DNA, 72 h; series mostly up to 28.7 µM
Procedure, shortened: as §1

CP211 = experiment: as above; settings: P. falciparum in erythrocytes, SYBR Green DNA, 72 h; series mostly up to 28.7 µM
Procedure, shortened: as §1

CP215 = experiment: as above; settings: P. falciparum in erythrocytes, SYBR Green DNA, 72 h; series mostly up to 28.7 µM
Procedure, shortened: as §1

CP217 = experiment: as above; settings: P. falciparum in erythrocytes, SYBR Green DNA, 72 h; series mostly up to 28.7 µM
Procedure, shortened: as §1

CP237 = experiment: as above; settings: P. falciparum in erythrocytes, SYBR Green DNA, 72 h; series mostly up to 28.7 µM
Procedure, shortened: as §1

CP238 = experiment: as above; settings: P. falciparum in erythrocytes, SYBR Green DNA, 72 h; series mostly up to 28.7 µM
Procedure, shortened: as §1

CP247 = experiment: as above; settings: P. falciparum in erythrocytes, SYBR Green DNA, 72 h; series mostly up to 28.7 µM
Procedure, shortened: as §1

CP250 = experiment: as above; settings: P. falciparum in erythrocytes, SYBR Green DNA, 72 h; series mostly up to 28.7 µM
Procedure, shortened: as §1

CP252 = experiment: as above; settings: P. falciparum in erythrocytes, SYBR Green DNA, 72 h; series mostly up to 28.7 µM
Procedure, shortened: as §1

CP256 = experiment: as above; settings: P. falciparum in erythrocytes, SYBR Green DNA, 72 h; series mostly up to 28.7 µM
Procedure, shortened: as §1

CP260 = experiment: as above; settings: P. falciparum in erythrocytes, SYBR Green DNA, 72 h; series mostly up to 28.7 µM
Procedure, shortened: as §1

CO/N=C(\C(=O)N[C@@H]1C(=O)N2C(C(=O)[O-])=C(C[N+]3(C)CCCC3)CS[C@@H]12)c1csc(N)n1
inactive: activity change, negative = inhibition [1] 2.79% [at 17.2 µM] | Potency [2] | activity change, negative = inhibition [3] -16.9% [at 17.2 µM] | activity, negative = inhibition [4] 11.5% [at 17.2 µM] | Potency [5] | Potency [6] | outcome [7] | outcome [8] | Potency [9] | outcome [10] | activity, negative = inhibition ([11]; parasite line A) 2.78% | activity, negative = inhibition ([11]; parasite line B) 10.9% | Potency (3D7) | Potency (7G8) | Potency (AA1029) | Potency (AS120) | Potency (ATS189) | Potency (ATS95) | Potency (C2A) | Potency (CP185) | Potency (CP191) | Potency (CP192) | Potency (CP194) | Potency (CP201) | Potency (CP203) | Potency (CP211) | Potency (CP215) | Potency (CP217) | Potency (CP237) | Potency (CP238) | Potency (CP247) | Potency (CP250) | Potency (CP252) | Potency (CP256) | Potency (CP260)
